For eight compounds, growth results are on record in PubChem BioAssay (NCI).

Some test systems named below: SK-MEL-2 melanoma; EKVX NSCLC; SN12C renal; UO-31 renal; TK-10 renal; ACHN renal; CAKI-1 renal; CCRF-CEM leukemia; MOLT-4 leukemia; RPMI-8226 leukemia; OVCAR-8 ovarian; OVCAR-5 ovarian; OVCAR-4 ovarian; SK-OV-3 ovarian; IGROV1 ovarian; OVCAR-3 ovarian; HS 578T breast; NCI/ADR-RES ovarian; A498 renal; SR leukemia.
Holding throughout (assay): NCI-60 one-dose screen, 48 h (100 = growth as untreated, 0 = no growth, -100 = all killed)
Conditions in all cases: 10 µM unless noted

Compounds without any hit were thinned out: in the full panel of roughly 83,000, 20% have a hit.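 A percent growth of 40 corresponds to 60% growth inhibition; 0 means no net growth; -100 means all cells died. Active threshold: below 10.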 Unmarked numbers belong to inactive results. Active and inactive are the calls of the source.

Regarding `Cc1cc(Cl)ccc1OC(C)C(=O)Nc1nnc(C2CC2)s1` (centres undefined), the growth with SK-MEL-2 melanoma is 36.3%; with EKVX NSCLC, 98.6%; in the experiment on SN12C renal, 96.4%; with UO-31 renal, 40.1%; in the experiment on TK-10 renal, 104%; in the experiment on ACHN renal it was 109%. The growth is 103% with CAKI-1 renal; 95.9% in the experiment with CCRF-CEM leukemia; 108% in the experiment on MOLT-4 leukemia; 89.6% in the experiment with RPMI-8226 leukemia; 111% with OVCAR-8 ovarian; 98.7% in the experiment on OVCAR-5 ovarian. The growth in the experiment with OVCAR-4 ovarian is 104%; in the experiment on SK-OV-3 ovarian, 103%; with IGROV1 ovarian, -51.7% (active); in the experiment on OVCAR-3 ovarian, 110%; in the experiment with HS 578T breast it was -24.6% (active); in the experiment with NCI/ADR-RES ovarian it was 96.6%.
As to `Clc1ccc(/C=C/c2nc(N3CCOCC3)c3nc(Cl)c(Cl)cc3n2)cc1`, the growth in the experiment with SK-MEL-2 melanoma was 110%; in the experiment on SN12C renal, 94.1%; with UO-31 renal, 76.7%; with TK-10 renal it was 107%; in the experiment with ACHN renal it was 51.5%; in the experiment with CAKI-1 renal, 109%. The growth is 106% with A498 renal; 106% with CCRF-CEM leukemia; 88% in the experiment on MOLT-4 leukemia; 98% in the experiment on SR leukemia; 102% with RPMI-8226 leukemia; 108% in the experiment on OVCAR-8 ovarian. For the same compound, the growth is 110% in the experiment on OVCAR-5 ovarian; 128% with OVCAR-4 ovarian; 105% with SK-OV-3 ovarian; 117% in the experiment with IGROV1 ovarian; 104% in the experiment on HS 578T breast; 98.5% in the experiment with NCI/ADR-RES ovarian.
As to `CCC(=O)Oc1cc(/C=C/C(=O)O[C@H]2C[C@H]3CN4CCc5c([nH]c6cc(OC)ccc56)[C@@H]4C[C@@H]3[C@@H](C(=O)OC)[C@@H]2OC)ccc1OC`, the growth was 101% in the experiment with SK-MEL-2 melanoma; 55.9% in the experiment with SN12C renal; 40.9% in the experiment on UO-31 renal; 75.2% in the experiment on TK-10 renal; 46.2% in the experiment with ACHN renal; 45.6% in the experiment with CAKI-1 renal. Also, the growth with A498 renal is 5.24% (active); in the experiment with CCRF-CEM leukemia it was 38.1%; with MOLT-4 leukemia, 50.8%; in the experiment on SR leukemia, 1.95% (active); with RPMI-8226 leukemia, 39.9%; with OVCAR-8 ovarian, 86.8%. In addition, the growth was 87% in the experiment on OVCAR-5 ovarian; 86.5% with SK-OV-3 ovarian; 88.5% in the experiment on IGROV1 ovarian; 73.1% with OVCAR-3 ovarian; 56.5% in the experiment on HS 578T breast; 87.1% in the experiment with NCI/ADR-RES ovarian.
As for `COc1cc(-c2cc(/C=C3\CCCCC3=O)[nH]n2)cc(OC)c1OC`, the growth is 94.7% with SK-MEL-2 melanoma; 93.8% in the experiment on SN12C renal; 80.8% in the experiment with UO-31 renal; 112% in the experiment on TK-10 renal; 98.7% in the experiment on ACHN renal; 91.2% in the experiment on CAKI-1 renal. Besides, the growth with A498 renal is 95.2%; in the experiment on CCRF-CEM leukemia it was 69.5%; in the experiment with MOLT-4 leukemia it was 82%; in the experiment with SR leukemia, 49.2%; with RPMI-8226 leukemia it was 86.4%; in the experiment on OVCAR-8 ovarian, 102%. Moreover, the growth in the experiment with OVCAR-5 ovarian is 103%; in the experiment on OVCAR-4 ovarian, 95%; with SK-OV-3 ovarian it was 128%; with OVCAR-3 ovarian it was 104%; with HS 578T breast, 99.4%; in the experiment with NCI/ADR-RES ovarian it was 103%.
On to `CCc1cccc(C)c1NC(=O)c1sc2nc3c(cc2c1N)C(=O)CCC3`, for which the growth in the experiment with SK-MEL-2 melanoma is 27.5%; with SN12C renal, 51.5%; in the experiment on UO-31 renal, 50.1%; in the experiment on TK-10 renal, 51.5%; in the experiment on ACHN renal it was 51.9%; with CAKI-1 renal it was 45.8%. Also, the growth with A498 renal is -9.18% (active); in the experiment with CCRF-CEM leukemia, 9.81% (active); in the experiment on MOLT-4 leukemia it was 18%; in the experiment with SR leukemia, 2.24% (active); in the experiment with RPMI-8226 leukemia, 9.64% (active); in the experiment on OVCAR-8 ovarian, 27.9%. The growth with OVCAR-5 ovarian is 29.2%; in the experiment on SK-OV-3 ovarian it was 10.4%; in the experiment on IGROV1 ovarian, 30.7%; in the experiment on OVCAR-3 ovarian, -26% (active); in the experiment with HS 578T breast it was 24.8%; in the experiment with NCI/ADR-RES ovarian, 8.17% (active).
Turning to `O=C(Nc1cccc(Cl)c1)c1cc([N+](=O)[O-])ccc1O`, the growth in the experiment on SK-MEL-2 melanoma is 5.35% (active); in the experiment on SN12C renal, 55.1%; in the experiment with UO-31 renal it was 45.5%; in the experiment with TK-10 renal, 61%; with ACHN renal it was 59.9%; with CAKI-1 renal, 52.6%. Moreover, the growth in the experiment with A498 renal is 8.44% (active); in the experiment with CCRF-CEM leukemia it was 46.4%; in the experiment with MOLT-4 leukemia, 35.7%; in the experiment on SR leukemia, 57%; in the experiment on RPMI-8226 leukemia it was 25.4%; in the experiment on OVCAR-8 ovarian, 69.3%. Moreover, the growth was 46.1% in the experiment on OVCAR-4 ovarian; 59.8% in the experiment with SK-OV-3 ovarian; 62.5% with IGROV1 ovarian; 42% in the experiment on OVCAR-3 ovarian; 41.9% in the experiment with HS 578T breast; 56% with NCI/ADR-RES ovarian.
Turning to `Cc1cc(Nc2nc(C(=O)Nc3ccccc3)nc3ccccc23)n[nH]1`, the growth in the experiment on SK-MEL-2 melanoma is 45.3%; in the experiment on SN12C renal, 63%; in the experiment with UO-31 renal, 37.3%; with TK-10 renal, 58.8%; with ACHN renal it was 39.9%; in the experiment with CAKI-1 renal it was 24%. The growth with A498 renal is -1.3% (active); in the experiment with CCRF-CEM leukemia, 38.1%; with MOLT-4 leukemia it was 55.4%; with SR leukemia it was 33%; in the experiment with RPMI-8226 leukemia it was 59.6%; in the experiment on OVCAR-8 ovarian, 75.6%. Also, the growth in the experiment on OVCAR-5 ovarian was 82.2%; with SK-OV-3 ovarian, 39.3%; with IGROV1 ovarian it was 39.6%; in the experiment with OVCAR-3 ovarian, 78.1%; in the experiment with HS 578T breast it was 73.2%; in the experiment on NCI/ADR-RES ovarian, 44.2%.
On to `COC1=CC(c2ccc[nH]2)=N/C1=C\c1[nH]c(C)c(C(=O)CCCCC(=O)Nc2ccccc2)c1C`, for which the growth with SK-MEL-2 melanoma was 90.7%; in the experiment with SN12C renal, 73.5%; with UO-31 renal it was 49.9%; in the experiment on TK-10 renal, -11.9% (active); in the experiment on ACHN renal, 95.8%; with CAKI-1 renal, 3.42% (active). The growth with A498 renal was 116%; in the experiment with CCRF-CEM leukemia it was 58.9%; in the experiment with MOLT-4 leukemia it was 76.6%; in the experiment on SR leukemia it was 44%; in the experiment with RPMI-8226 leukemia it was 126%; in the experiment on OVCAR-8 ovarian, -46.4% (active). Besides, the growth in the experiment on OVCAR-5 ovarian is 64.4%; with OVCAR-4 ovarian it was 54.4%; in the experiment with SK-OV-3 ovarian it was 77.5%; with OVCAR-3 ovarian it was 40.6%; in the experiment on HS 578T breast it was 82.2%; in the experiment with NCI/ADR-RES ovarian it was 32.9%.
